Experimental data as given in PubChem BioAssay (NCATS).
Results filed as inconclusive are left out. Calls of active or inactive are those of the source. Unless noted, calls follow the shape of the dose curve; as a rule, active = well fitted curve in the direction sought with a large enough effect; inconclusive = small, poorly fitted or top-dose-only effect, or another doubt; inactive = no such curve, though single readings can be large; an effect the other way counts as inactive or inconclusive.

Legend:
[1] = qHTS assay for measurement of the activity of small molecule inhibitors on Zika virus induced Caspase-3 activity in human iPSC derived neural progenitor cells (hNPCs) (AID 1224857); also: nearly all actives have a fitted effect of over 65% in size
Method in brief: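 Zika virus (2 FFU/cell) infection of human iPSC-derived NPCs, 6 h, following 1 h compound preincubation. Read-out: Caspase-Glo 3/7 luminescence.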

[2] = qHTS assay for measurement of the activity of small molecule inhibitors on Zika virus induced Caspase-3 activity in human astrocytoma cells (AID 1224859)
Method in brief: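 Caspase activation in ZIKV-infected SNB-19 cells (2 FFU/cell, 6 h) measured by Caspase-Glo 3/7 luminescence after 30 min RT; compound pre-incubated 1 h; normalised to uninfected and infected controls.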

[3] = qHTS assay to identify small molecule inhibitors of chordoma cells - UCH-1 (AID 1259355); also: nearly all actives have a fitted effect of over 55% in size; also: potency is read from the fitted curve at half-maximal effect; series mostly up to about 46 µM
Method in brief: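 Seed 800 cells per well; incubate overnight at 37 C, 5% CO2. Add test compounds (15 concentrations), then the auranofin–topoisomerase-agent combination. Incubate 48hr, add CellTiter-Glo, wait 30min, read luminescence.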

[4] = qHTS assay to identify small molecule inhibitors of chordoma cells - UCH-2 (AID 1259356); also: potency is read from the fitted curve at half-maximal effect
[5] = P-glycoprotein substrates identified in KB-8-5-11 adenocarcinoma cell line, qHTS therapeutic library screen (AID 1346987); also: nearly all actives have a fitted effect of over 65% in size; also: potency is read from the fitted curve at half-maximal effect
Method in brief: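 KB-8-5-11: colchicine-selected sub-line of KB-3-1 over-expressing P-gp; assay medium lacked colchicine. 72 h drug exposure at 37 degree C, CellTiter-Glo.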

[6] = Natriuretic polypeptide receptor (hNpr1) antagonism - Pilot counterscreen GloSensor control cell line (AID 1347045; calls by dose curve; also: potency is read from the fitted curve at half-maximal effect)
Method in brief: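 HEK293 cells carrying the GloSensor cGMP sensor (GIP/pGS-40F) were loaded with 2% GloSensor reagent for 2 h, exposed to compounds for 30 min, and then stimulated with 50 uM sodium nitroprusside for 20 min at room temperature.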

[7] = target: Atrial natriuretic peptide receptor 1 (Homo sapiens) (UniProt P16066); assay: Natriuretic polypeptide receptor (hNpr1) antagonism - Pilot screen (AID 1347049; calls by dose curve;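 also: agonist-evoked cGMP luminescence read 20 min after hNppA addition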; also: potency is read from the fitted curve at half-maximal effect)
Atrial natriuretic peptide receptor 1 (Homo sapiens), sequence (P16066 whole entry, looked up): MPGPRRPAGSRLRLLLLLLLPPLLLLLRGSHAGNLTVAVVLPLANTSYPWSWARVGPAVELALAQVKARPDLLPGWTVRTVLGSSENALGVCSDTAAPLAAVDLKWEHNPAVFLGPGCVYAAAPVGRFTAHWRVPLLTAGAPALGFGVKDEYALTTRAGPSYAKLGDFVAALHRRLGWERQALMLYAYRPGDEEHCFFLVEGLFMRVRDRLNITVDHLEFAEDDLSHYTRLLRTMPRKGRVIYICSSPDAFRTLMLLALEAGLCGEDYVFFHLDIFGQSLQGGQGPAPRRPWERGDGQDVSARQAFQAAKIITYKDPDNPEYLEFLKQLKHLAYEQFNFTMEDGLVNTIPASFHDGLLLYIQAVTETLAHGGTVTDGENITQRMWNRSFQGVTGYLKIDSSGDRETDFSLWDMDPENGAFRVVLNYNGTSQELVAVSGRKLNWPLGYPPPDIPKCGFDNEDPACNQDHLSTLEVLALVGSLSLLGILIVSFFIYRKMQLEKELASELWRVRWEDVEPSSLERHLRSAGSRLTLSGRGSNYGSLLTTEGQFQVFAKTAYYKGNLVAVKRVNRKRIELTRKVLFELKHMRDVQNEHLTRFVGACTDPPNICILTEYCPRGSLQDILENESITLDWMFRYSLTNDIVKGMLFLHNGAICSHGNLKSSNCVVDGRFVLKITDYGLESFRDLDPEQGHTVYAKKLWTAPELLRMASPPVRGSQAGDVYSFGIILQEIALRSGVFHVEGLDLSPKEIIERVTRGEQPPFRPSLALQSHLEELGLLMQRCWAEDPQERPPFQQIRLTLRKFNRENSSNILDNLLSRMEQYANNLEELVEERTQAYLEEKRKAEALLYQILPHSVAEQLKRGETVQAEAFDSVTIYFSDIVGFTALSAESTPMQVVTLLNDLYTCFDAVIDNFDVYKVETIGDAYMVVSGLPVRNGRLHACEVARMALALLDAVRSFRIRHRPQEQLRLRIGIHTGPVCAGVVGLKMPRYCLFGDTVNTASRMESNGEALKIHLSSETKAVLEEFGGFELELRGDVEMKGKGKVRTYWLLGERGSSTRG
Method in brief: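 Readout is cGMP-driven firefly luciferase luminescence in HEK293 cells carrying hNpr1 and a PDE5-domain GloSensor, read before and 20 min after 0.1 nM hNppA stimulation. Cells had 2% substrate reagent for 2 h and test compound for 30 min.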

[8] = target: Atrial natriuretic peptide receptor 2 (Homo sapiens) (UniProt P20594); assay: Natriuretic polypeptide receptor (hNpr2) antagonism - Pilot subtype selectivity assay (AID 1347050; calls by dose curve; also: potency is read from the fitted curve at half-maximal effect)
Atrial natriuretic peptide receptor 2 (Homo sapiens), sequence (P20594 whole entry, looked up): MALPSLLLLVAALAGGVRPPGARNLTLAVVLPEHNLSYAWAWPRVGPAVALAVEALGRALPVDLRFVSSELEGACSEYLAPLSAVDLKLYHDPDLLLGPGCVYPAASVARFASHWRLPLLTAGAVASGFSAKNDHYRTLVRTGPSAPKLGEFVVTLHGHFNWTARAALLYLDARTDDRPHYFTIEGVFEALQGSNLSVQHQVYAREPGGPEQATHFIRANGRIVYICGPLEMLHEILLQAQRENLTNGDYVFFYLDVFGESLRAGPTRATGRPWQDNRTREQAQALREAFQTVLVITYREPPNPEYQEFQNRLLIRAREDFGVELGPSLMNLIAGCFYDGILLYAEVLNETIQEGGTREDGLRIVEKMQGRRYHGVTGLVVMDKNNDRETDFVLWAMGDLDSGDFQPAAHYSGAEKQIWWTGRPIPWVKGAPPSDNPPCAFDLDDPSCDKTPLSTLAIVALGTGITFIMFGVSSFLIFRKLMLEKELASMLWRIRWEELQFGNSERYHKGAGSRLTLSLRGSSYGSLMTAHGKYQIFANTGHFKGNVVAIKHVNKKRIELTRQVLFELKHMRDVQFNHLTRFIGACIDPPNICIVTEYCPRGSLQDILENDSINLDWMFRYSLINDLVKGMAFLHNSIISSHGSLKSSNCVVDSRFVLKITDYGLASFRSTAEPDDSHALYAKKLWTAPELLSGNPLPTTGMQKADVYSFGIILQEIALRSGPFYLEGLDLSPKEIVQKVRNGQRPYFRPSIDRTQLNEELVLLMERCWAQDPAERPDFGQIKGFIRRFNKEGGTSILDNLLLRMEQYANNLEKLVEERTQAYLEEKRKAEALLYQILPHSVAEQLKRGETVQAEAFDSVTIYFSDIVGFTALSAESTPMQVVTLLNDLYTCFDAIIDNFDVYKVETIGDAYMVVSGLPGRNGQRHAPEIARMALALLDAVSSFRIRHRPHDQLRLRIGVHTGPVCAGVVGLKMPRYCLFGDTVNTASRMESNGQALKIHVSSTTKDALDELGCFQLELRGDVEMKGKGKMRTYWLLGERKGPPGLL
Method in brief: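 Pilot selectivity screen against hNpr2: HEK293 cGMP-sensor cells are treated with LOPAC1280 compounds, then with hNppC peptide at 1 nM final. The cGMP-driven luminescence change over 20 min at room temperature is the read-out.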

[9] = NS1 protein of Zika virus - qHTS assay to identify small molecule inhibitors in human HEK 293 cells (AID 1347053); also: series mostly up to about 46 µM; nearly all actives have a fitted effect of over 55% in size
Method in brief: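 HEK 293; 20 h pre-culture, 37 C/5% CO2; cpd 1 h pre-infection; ZIKV MR766, MOI = 0.5, 24 h, 37 C; TR-FRET NS1 readout (two anti-NS1 Abs); norm. to no-virus vs infected.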

[10] = target: T1, Tyrosine-protein phosphatase non-receptor type substrate 1 (Homo sapiens) + Leukocyte surface antigen CD47 (Homo sapiens) (UniProt P78324+Q08722); assay: CD47-SIRPalpha protein protein interaction - LANCE assay qHTS validation (AID 1347057; active = well fitted curve in the direction sought with a large enough effect in the signal ratio, with a control signal flat, not every such curve was filed as active; the % refers to the signal ratio; also: series mostly up to about 38 µM)
T1 sequence (P78324 whole entry, looked up): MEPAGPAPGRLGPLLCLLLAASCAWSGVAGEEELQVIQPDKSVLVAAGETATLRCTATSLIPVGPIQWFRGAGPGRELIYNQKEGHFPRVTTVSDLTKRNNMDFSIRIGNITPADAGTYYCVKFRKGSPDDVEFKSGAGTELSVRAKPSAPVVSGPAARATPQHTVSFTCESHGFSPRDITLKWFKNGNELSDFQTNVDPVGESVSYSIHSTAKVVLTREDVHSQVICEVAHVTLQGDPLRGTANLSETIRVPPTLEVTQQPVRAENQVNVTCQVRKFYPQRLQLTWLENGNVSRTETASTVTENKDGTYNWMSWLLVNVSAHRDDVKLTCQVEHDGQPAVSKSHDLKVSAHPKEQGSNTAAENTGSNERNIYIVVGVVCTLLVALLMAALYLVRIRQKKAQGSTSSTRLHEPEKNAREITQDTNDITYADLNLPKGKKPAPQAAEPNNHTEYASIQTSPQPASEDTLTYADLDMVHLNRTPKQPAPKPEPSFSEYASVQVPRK
T1 sequence (Q08722 whole entry, looked up): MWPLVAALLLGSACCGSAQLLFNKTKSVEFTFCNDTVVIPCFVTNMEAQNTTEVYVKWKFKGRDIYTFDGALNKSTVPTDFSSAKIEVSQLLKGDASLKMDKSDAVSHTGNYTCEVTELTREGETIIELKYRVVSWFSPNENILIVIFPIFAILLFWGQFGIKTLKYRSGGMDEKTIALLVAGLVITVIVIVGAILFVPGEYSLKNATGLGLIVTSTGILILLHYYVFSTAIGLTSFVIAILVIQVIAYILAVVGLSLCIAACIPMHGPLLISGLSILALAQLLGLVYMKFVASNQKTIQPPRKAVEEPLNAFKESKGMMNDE
Method in brief: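 First, His-tagged CD47 and Eu-labelled anti-His antibody met the compound for 30 min; next, site-specifically biotinylated SIRPalpha was added for 30 min; finally streptavidin-APC was added before reading the TR-FRET ratio.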

[11] = target: T1, Tyrosine-protein phosphatase non-receptor type substrate 1 (Homo sapiens) + Leukocyte surface antigen CD47 (Homo sapiens); assay: CD47-SIRPalpha protein protein interaction - HTRF assay qHTS validation (AID 1347058; active = well fitted curve in the direction sought with a large enough effect in the signal ratio, not every such curve was filed as active; the % refers to the signal ratio;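 also: recombinant soluble extracellular CD47 with His tag and biotinylated SIRPalpha domains; series mostly up to about 38 µM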)
Method in brief: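 TR-FRET read (Ch1/Ch2 ratio) of soluble extracellular CD47 and Avi-biotinylated SIRPalpha domains in PBS pH 7.4 with 0.05% IGEPAL; 7-point compound titration. Sequential 30 min room-temperature steps; non-biotinylated SIRPalpha as control inhibitor.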

[12] = target: T1, Tyrosine-protein phosphatase non-receptor type substrate 1 (Homo sapiens) + Leukocyte surface antigen CD47 (Homo sapiens); assay: CD47-SIRPalpha protein protein interaction - Alpha assay qHTS validation (AID 1347059);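 also: bead proximity luminescence from CD47 binding SIRPalpha after compound preincubation with SIRPalpha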; also: potency is read from the fitted curve at half-maximal effect
Method in brief: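 Binding is measured by AlphaScreen proximity: Ni-NTA acceptor beads capture His-CD47, streptavidin donor beads capture biotin-SIRPalpha. Each of three additions (SIRPalpha with compound, CD47, beads) incubates 30 min at room temperature protected from light.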

[13] = target: Parathyroid hormone/parathyroid hormone-related peptide receptor (Homo sapiens) (UniProt Q03431); assay: qHTS for PTHR1 Agonists: Optimization Screen against the NCGC LOPAC library (AID 1347079);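 also: GloSensor cAMP luminescence in HEK-293 GP2 cells expressing human PTHR1 with IBMX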
Parathyroid hormone/parathyroid hormone-related peptide receptor (Homo sapiens), sequence (Q03431 whole entry, looked up): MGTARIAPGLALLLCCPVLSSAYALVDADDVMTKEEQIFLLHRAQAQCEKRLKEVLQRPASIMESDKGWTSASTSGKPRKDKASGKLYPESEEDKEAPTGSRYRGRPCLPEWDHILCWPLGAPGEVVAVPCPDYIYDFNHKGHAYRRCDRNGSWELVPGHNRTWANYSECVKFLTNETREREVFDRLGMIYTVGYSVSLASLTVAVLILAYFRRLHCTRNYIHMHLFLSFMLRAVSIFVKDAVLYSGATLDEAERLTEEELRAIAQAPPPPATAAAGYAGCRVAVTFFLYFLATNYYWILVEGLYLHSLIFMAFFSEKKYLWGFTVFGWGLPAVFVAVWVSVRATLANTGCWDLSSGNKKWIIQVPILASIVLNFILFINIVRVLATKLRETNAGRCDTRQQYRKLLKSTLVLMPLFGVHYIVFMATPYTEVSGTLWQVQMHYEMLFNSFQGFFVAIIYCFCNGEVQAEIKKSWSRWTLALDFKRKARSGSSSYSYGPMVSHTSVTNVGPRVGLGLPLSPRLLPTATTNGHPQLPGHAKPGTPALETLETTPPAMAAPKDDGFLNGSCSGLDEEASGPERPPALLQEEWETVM
Method in brief: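 Compounds were tested across a qHTS titration. PTHR1-expressing GP2 cells report cAMP rises via GloSensor luminescence after 1 hr compound exposure at 37C with IBMX present.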

[14] = qHTS of pediatric cancer cell lines to identify multiple opportunities for drug repurposing: Primary screen for TC32 cells (AID 1347089); also: nearly all actives have a fitted effect of over 60% in size; also: potency is read from the fitted curve at half-maximal effect
Method in brief: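 qHTS, TC32, 48 h drug treatment, CellTiter-Glo luminescence as a proxy for metabolically active cells; primary top concentration 46 µM (MIPE 11-pt, NPC 8-pt); confirmatory 11-pt.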

[15] = qHTS of pediatric cancer cell lines to identify multiple opportunities for drug repurposing: Primary screen for DAOY cells (AID 1347090); also: nearly all actives have a fitted effect of over 55% in size; also: potency is read from the fitted curve at half-maximal effect
Method in brief: (§1)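 Cell viability, CellTiter-Glo luminescence; 500-1,000 cells/well, 8- or 11-point titration, 48 h compound exposure at 37 degrees C, 5% CO2. Controls: DMSO neutral, bortezomib 2.3 µM final as positive.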

[16] = qHTS of pediatric cancer cell lines to identify multiple opportunities for drug repurposing: Primary screen for SJ-GBM2 cells (AID 1347091); also: potency is read from the fitted curve at half-maximal effect
Method in brief: as §1

Measured: Potency

N[C@@H](COP(=O)(O)O)C(=O)O
inactive: all assays above

c1ccc2c(c1)CCCC2C1=NCCN1 (stereo not drawn)
not listed: [6] | [10] | [12]
inactive: all other assays above

Cc1nc2c([nH]1)c(=O)n(C)c(=O)n2Cc1ccco1
not listed: [13]
inactive: all other assays above

CCO/C([O-])=N/c1c[n+](N2CCOCC2)no1
not listed: [11]
inactive: all other assays above

CCOC(=O)c1cnc2c(cnn2CC)c1NN=C(C)C
not listed: [5]
inactive: all other assays above

C[C@]12CCC(=O)C=C1CC[C@@H]1[C@@H]2CC[C@@]2(C)[C@H]1CC[C@]2(O)C(=O)CO
not listed: [5]
inactive: all other assays above

C(=C\c1ccccc1)/CN1CCN(C(c2ccccc2)c2ccccc2)CC1
not listed: [5] | [15] | [16]
inactive: all other assays above

CCCCCCCC/C=C\CCCCCCCC(=O)NCc1ccc(O)c(OC)c1
not listed: [5] | [16]
inactive: all other assays above

CCN(CC)CCNC(=O)c1ccc(NC(C)=O)cc1
not listed: [5]
inactive: all other assays above

CNCCC(Oc1ccccc1OC)c1ccccc1 (stereo not drawn)
not listed: [5]
inactive: all other assays above

CCOC(=O)C1=C(C)NC(C)=C(C(=O)OC)C1c1cccc(Cl)c1Cl (stereo not drawn)
not listed: [5]
inactive: all other assays above

CSc1ccc(C(=O)c2[nH]c(=O)[nH]c2C)cc1
not listed: [5] | [11] | [13]
inactive: all other assays above

CN=C(NC#N)NCCSCc1nc[nH]c1C
not listed: [5]
inactive: all other assays above

C[n+]1cc2c3c(ccc2c2ccc4cc5c(cc4c21)OCO5)OCO3
inactive: [1] | [2] | [13]
active: [3] 12.6 µM | [4] 13 µM | [6] 2.07 µM | [7] 4.78 µM | [8] 2.61 µM | [14] 3.25 µM | [15] 2.31 µM | [16] 1.16 µM

NC/C=C/C(=O)O
not listed: [5] | [13]
inactive: all other assays above

COc1ccc2c(c1OC)C(=O)O[C@@H]2[C@H]1c2c(cc3c(c2OC)OCO3)CCN1C
active: [8] 16.5 µM
not listed: [5] | [6] | [16]
inactive: all other assays above

COCCc1ccc(OCC(O)CNC(C)C)cc1 (stereo not drawn)
not listed: [5] | [6]
inactive: all other assays above

c1cnc(N2CCN(Cc3ccc4c(c3)OCO4)CC2)nc1
not listed: [5]
inactive: all other assays above

O=c1[nH]c(=O)n([C@H]2C[C@H](O)[C@@H](CO)O2)cc1Br
not listed: [5] | [13] | [14]
inactive: all other assays above

NC(N)=N/N=C/c1c(Cl)cccc1Cl
not listed: [5]
inactive: all other assays above

C[C@]12CCC(=O)C=C1CC[C@@H]1[C@@H]2C(=O)C[C@@]2(C)[C@H]1CC[C@]2(O)C(=O)CO
not listed: [6] | [7]
inactive: all other assays above

CN(C)C(=O)Oc1ccc[n+](C)c1
not listed: [5] | [6]
inactive: all other assays above

Cc1nc2ccccn2c(=O)c1CCN1CCC(C(=O)c2ccc(F)cc2)CC1
not listed: [5] | [11]
inactive: all other assays above

CCNC(=O)N1CCN(CCCC(c2ccc(F)cc2)c2ccc(F)cc2)CC1
active: [6] 11.7 µM
not listed: [5] | [7] | [8] | [15]
inactive: all other assays above

O=C1NCN(c2ccccc2)C12CCN(CCCC(c1ccc(F)cc1)c1ccc(F)cc1)CC2
active: [3] 31.6 µM | [4] 25.9 µM | [5] 14.6 µM | [16] 23.7 µM
inactive: [1] | [2] | [7] | [8] | [9] | [13]

CCCCCN(CCCCC)C(=O)C(CCC(=O)O)NC(=O)c1ccc(Cl)c(Cl)c1 (stereo not drawn)
not listed: [5]
inactive: all other assays above

CN(C(=O)CCCOc1ccc2[nH]c(=O)ccc2c1)C1CCCCC1
not listed: [5] | [13]
inactive: all other assays above

CC(=O)[C@]1(O)Cc2c(O)c3c(c(O)c2[C@@H](O[C@H]2C[C@H](N)[C@H](O)[C@H](C)O2)C1)C(=O)c1ccccc1C3=O
active: [3] 0.794 µM | [4] 1.16 µM | [5] 4.11 µM | [12] 16.5 µM | [14] 0.47 µM | [15] 2.11 µM
inactive: [1] | [2] | [7] | [8] | [9]

CN(C)CC[C@@H](c1ccc(Br)cc1)c1ccccn1
not listed: [5] | [10] | [11] | [12]
inactive: all other assays above

COc1cc(Cc2cnc(N)nc2N)cc(OC)c1OC
not listed: [5]
inactive: all other assays above

CCN(CC)CCOCCOC(=O)C1(c2ccccc2)CCCC1
not listed: [5] | [13]
inactive: all other assays above

CN(C)C(=O)Oc1cccc([N+](C)(C)C)c1
not listed: [5] | [6]
inactive: all other assays above

C#CCN(C)CCCOc1ccc(Cl)cc1Cl
not listed: [5]
inactive: all other assays above
